# From the supplement of paper PMC9262897, “Low-cost anti-mycobacterial drug discovery using engineered E. coli” (Nature Communications, 2022)
# Counter-ions that a name gives are not always drawn. ± gives the standard deviation of the averaged measurements.
# Tested on: E. coli TESEC Mtb DapB
# Assay: growth (OD600 after 10 h); higher = more growth (less inhibition)
# Details: arabinose induction (level): High; compound 0.1 mM; raw OD600 reference: median of DMSO wells […], cell-free background 0.041
# Procedure: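 TESEC E. coli strains in which the native enzyme is deleted and replaced by arabinose-inducible Mtb Asd, DapB, CysH or TrpD, each grown in its selective medium. Strains were screened against the Prestwick library at 0.1 mM and 1% DMSO in 384-well format at low and high arabinose induction. Growth is read as OD600 after 10 h in triplicate.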
row,Structure (SMILES),growth
1,CCOC(=O)[C@H](CCc1ccccc1)N[C@@H](C)C(=O)N1CCC[C@H]1C(=O)O [Enalapril maleate],0.188 ± 0.018
2,c1ccc2c(c1)CCCc1cc(NCCN3CCOCC3)nnc1-2,0.179 ± 0.0094
3,Cc1c(N)c(=O)n(-c2ccccc2)n1C [Ampyrone],0.175 ± 0.0078
4,COC1=CC(=O)C[C@@H](C)[C@]12Oc1c(Cl)c(OC)cc(OC)c1C2=O [Griseofulvin],0.174 ± 0.0029
5,COc1ccc(C2CNC(=O)C2)cc1OC1CCCC1 (stereo not given) [Rolipram],0.211 ± 0.0056
6,Nc1nc(=O)c2nc(CNc3ccc(C(=O)N[C@@H](CCC(=O)O)C(=O)O)cc3)cnc2[nH]1 [Folic acid],0.211 ± 0.019
7,CC(Cc1cccc(C(F)(F)F)c1)NCCOC(=O)c1ccccc1 (stereo not given) [Benfluorex],0.149 ± 0.0064
8,CN[C@H](CC(C)C)C(=O)N[C@H]1C(=O)N[C@@H](CC(N)=O)C(=O)N[C@H]2C(=O)N[C@H]3C(=O)N[C@H](C(=O)N[C@H](C(=O)O)c4cc(O)cc(O)c4-c4cc3ccc4O)[C@H](O)c3ccc(c(Cl)c3)Oc3cc2cc(c3O[C@@H]2O[C@H](CO)[C@@H](O)[C@H](O)[C@H]2O[C@H]2C[C@](C)(N)[C@H](O)[C@H](C)O2)Oc2ccc(cc2Cl)[C@H]1O [Vancomycin hydrochloride],0.0659 ± 0.0035
9,CC1=C(CC(=O)O)c2cc(F)ccc2/C1=C\c1ccc([S+](C)[O-])cc1 (stereo not given) [Sulindac],0.151 ± 0.013
10,O=C(N/N=C/c1ccc([N+](=O)[O-])o1)c1ccc(O)cc1 [Nifuroxazide],0.0553 ± 0.0015
11,OCCOCCN1CCN(C2=Nc3ccccc3Sc3ccccc32)CC1 [Quetiapine hemifumarate],0.174 ± 0.013
12,Cc1nc2n(c(=O)c1CCN1CCC(c3noc4cc(F)ccc34)CC1)CCCC2 [Risperidone],0.201 ± 0.024
13,O=C1CCc2ccc(OCCCCN3CCN(c4cccc(Cl)c4Cl)CC3)cc2N1 [Aripiprazole],0.177 ± 0.011
14,CCN1CCN(c2cc3c(cc2F)c(=O)c(C(=O)O)cn3C2CC2)CC1 [Enrofloxacin],0.0496 ± 0.00083
15,CO/N=C(\C(=O)N[C@@H]1C(=O)N2C(C(=O)O)=C(C[N+]3(C)CCCC3)CS[C@H]12)c1csc(N)n1 [Cefepime hydrochloride],0.182 ± 0.0028
16,Cc1ncc(C[n+]2csc(CCO)c2C)c(N)n1 [Thiamine hydrochloride],0.227 ± 0.024
17,CC(=O)O[C@H]1C[C@@]2(C)[C@@H](C[C@@H](O)[C@H]3[C@@]4(C)CC[C@@H](O)[C@@H](C)[C@@H]4CC[C@@]32C)/C1=C(\CCC=C(C)C)C(=O)O [Fusidic acid sodium salt],0.0536 ± 0.0022
18,CC(=O)O[C@]1(C(C)=O)CC[C@H]2[C@@H]3C=C(C)C4=CC(=O)CC[C@@H]4[C@H]3CC[C@@]21C [Nomegestrol acetate],0.144 ± 0.014
19,CN(C)CCOC(c1ccccc1)c1ccccc1 [Diphenhydramine hydrochloride],0.195 ± 0.021
20,CC(C)(C)NC[C@@H](O)COc1cccc2c1CCCC2=O [(+) -Levobunolol hydrochloride],0.205 ± 0.021

# Same assay, conditions: arabinose induction (level): Low; compound 0.1 mM; raw OD600 reference: median of DMSO wells 0.227, cell-free background 0.041
row,Structure (SMILES),growth
1,CCOC(=O)[C@H](CCc1ccccc1)N[C@@H](C)C(=O)N1CCC[C@H]1C(=O)O [Enalapril maleate],0.268 ± 0.029
2,c1ccc2c(c1)CCCc1cc(NCCN3CCOCC3)nnc1-2,0.2 ± 0.013
3,Cc1c(N)c(=O)n(-c2ccccc2)n1C [Ampyrone],0.209 ± 0.011
4,COC1=CC(=O)C[C@@H](C)[C@]12Oc1c(Cl)c(OC)cc(OC)c1C2=O [Griseofulvin],0.233 ± 0.022
5,COc1ccc(C2CNC(=O)C2)cc1OC1CCCC1 (stereo not given) [Rolipram],0.217 ± 0.0081
6,Nc1nc(=O)c2nc(CNc3ccc(C(=O)N[C@@H](CCC(=O)O)C(=O)O)cc3)cnc2[nH]1 [Folic acid],0.239 ± 0.013
7,CC(Cc1cccc(C(F)(F)F)c1)NCCOC(=O)c1ccccc1 (stereo not given) [Benfluorex],0.1621 ± 0.00032
8,CN[C@H](CC(C)C)C(=O)N[C@H]1C(=O)N[C@@H](CC(N)=O)C(=O)N[C@H]2C(=O)N[C@H]3C(=O)N[C@H](C(=O)N[C@H](C(=O)O)c4cc(O)cc(O)c4-c4cc3ccc4O)[C@H](O)c3ccc(c(Cl)c3)Oc3cc2cc(c3O[C@@H]2O[C@H](CO)[C@@H](O)[C@H](O)[C@H]2O[C@H]2C[C@](C)(N)[C@H](O)[C@H](C)O2)Oc2ccc(cc2Cl)[C@H]1O [Vancomycin hydrochloride],0.0604 ± 0.0036
9,CC1=C(CC(=O)O)c2cc(F)ccc2/C1=C\c1ccc([S+](C)[O-])cc1 (stereo not given) [Sulindac],0.196 ± 0.054
10,O=C(N/N=C/c1ccc([N+](=O)[O-])o1)c1ccc(O)cc1 [Nifuroxazide],0.0557 ± 0.0021
11,OCCOCCN1CCN(C2=Nc3ccccc3Sc3ccccc32)CC1 [Quetiapine hemifumarate],0.187 ± 0.021
12,Cc1nc2n(c(=O)c1CCN1CCC(c3noc4cc(F)ccc34)CC1)CCCC2 [Risperidone],0.261 ± 0.019
13,O=C1CCc2ccc(OCCCCN3CCN(c4cccc(Cl)c4Cl)CC3)cc2N1 [Aripiprazole],0.213 ± 0.021
14,CCN1CCN(c2cc3c(cc2F)c(=O)c(C(=O)O)cn3C2CC2)CC1 [Enrofloxacin],0.0487 ± 0.0006
15,CO/N=C(\C(=O)N[C@@H]1C(=O)N2C(C(=O)O)=C(C[N+]3(C)CCCC3)CS[C@H]12)c1csc(N)n1 [Cefepime hydrochloride],0.173 ± 0.011
16,Cc1ncc(C[n+]2csc(CCO)c2C)c(N)n1 [Thiamine hydrochloride],0.217 ± 0.015
17,CC(=O)O[C@H]1C[C@@]2(C)[C@@H](C[C@@H](O)[C@H]3[C@@]4(C)CC[C@@H](O)[C@@H](C)[C@@H]4CC[C@@]32C)/C1=C(\CCC=C(C)C)C(=O)O [Fusidic acid sodium salt],0.052 ± 0.0007
18,CC(=O)O[C@]1(C(C)=O)CC[C@H]2[C@@H]3C=C(C)C4=CC(=O)CC[C@@H]4[C@H]3CC[C@@]21C [Nomegestrol acetate],0.129 ± 0.0045
19,CN(C)CCOC(c1ccccc1)c1ccccc1 [Diphenhydramine hydrochloride],0.24 ± 0.051
20,CC(C)(C)NC[C@@H](O)COc1cccc2c1CCCC2=O [(+) -Levobunolol hydrochloride],0.224 ± 0.017
